Test results reported in the supplement of paper PMC10849652.
Of roughly 7,900 targets only a part is listed; those with a hit were picked by preference. About 0.6% of all pairs of compound and target were hits.

Key:
Experiment in all cases: log2 fold change, soluble protein after heating vs DMSO (PISA); higher = thermal stabilisation; K562 cells, 10 uM, 30 min; active = over 0.2 and 3.5 SD of the protein, either way, in both replicates (recomputed)
[1] = compound: CC[C@@H]1C(=O)N(C)c2cnc(Nc3ccc(C(=O)NC4CCN(C)CC4)cc3OC)nc2N1C1CCCC1
Procedure, shortened: (§1)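 K562 cells at 2×10^6 cells/mL were treated with 10 μM compound for 30 min. Aliquots were heated for 3 min across 48°C-58°C, pooled, and extracted in PBS with 0.5% NP-40 at 4°C; soluble protein was the supernatant after 21,000xg for 90 min. Soluble protein was quantified by TMTpro 16plex LC-MS/MS with channel sums equalised, and reported as log2 fold change in thermal stability against DMSO controls, with values from duplicates.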

volasertib = compound: CC[C@@H]1C(=O)N(C)c2cnc(Nc3ccc(C(=O)N[C@H]4CC[C@H](N5CCN(CC6CC6)CC5)CC4)cc3OC)nc2N1C(C)C [volasertib]
Procedure, shortened: as §1

epoxomicin = compound: CC[C@H](C)[C@@H](C(=O)N[C@@H]([C@@H](C)O)C(=O)N[C@@H](CC(C)C)C(=O)[C@]1(CO1)C)NC(=O)[C@H]([C@@H](C)CC)N(C)C(=O)C [epoxomicin]
Procedure, shortened: as §1

[2] = compound: CCn1c(C(=O)N(C2CC2)C2CC2)cc2c3c(ncn3C)c(Nc3cc(C)n(C)n3)nc21
Procedure, shortened: as §1

[3] = compound: CCn1cc(-c2ccnc3[nH]c(-c4cccc(CN(C)C)c4)cc23)c(-c2ccc(NC(=O)N(C)C)cc2)n1
Procedure, shortened: as §1

[4] = compound: CN(C)CC(=O)Nc1ccc2[nH]c(=O)c3ccccc3c2c1
Procedure, shortened: as §1

[5] = compound: CN1CCC(CNc2ccc3ncc(-c4cccc(OC(F)(F)F)c4)n3n2)CC1
Procedure, shortened: as §1

rosiglitazone = compound: CN(CCOC1=CC=C(C=C1)C[C@H]2C(=O)NC(=O)S2)C3=CC=CC=N3 (racemic) [rosiglitazone]
Procedure, shortened: as §1

[6] = compound: CN1C2=C(C3=C1C(=O)N(N=C3)CC4=CC(=CC=C4)N)SC(=C2)S(=O)C
Procedure, shortened: as §1

[7] = compound: CC[C@H](C)N1C=C(C2=C(C=C(C=C21)C3=CN=C(C=C3)N4CCNCC4)C(=O)NCC5=C(C=C(NC5=O)C)C)C
Procedure, shortened: as §1

Measured: log2 fold change

EEF2K (UniProt O00418)
inactive: [1] -0.046 | volasertib -0.395 | epoxomicin 0.093 | [2] 0.102 | [3] 0.028 | [4] 0.096 | [5] -0.188

FAM193B (UniProt Q96PV7)
Sequence of UniProt Q96PV7 (Q96PV7 whole entry, looked up): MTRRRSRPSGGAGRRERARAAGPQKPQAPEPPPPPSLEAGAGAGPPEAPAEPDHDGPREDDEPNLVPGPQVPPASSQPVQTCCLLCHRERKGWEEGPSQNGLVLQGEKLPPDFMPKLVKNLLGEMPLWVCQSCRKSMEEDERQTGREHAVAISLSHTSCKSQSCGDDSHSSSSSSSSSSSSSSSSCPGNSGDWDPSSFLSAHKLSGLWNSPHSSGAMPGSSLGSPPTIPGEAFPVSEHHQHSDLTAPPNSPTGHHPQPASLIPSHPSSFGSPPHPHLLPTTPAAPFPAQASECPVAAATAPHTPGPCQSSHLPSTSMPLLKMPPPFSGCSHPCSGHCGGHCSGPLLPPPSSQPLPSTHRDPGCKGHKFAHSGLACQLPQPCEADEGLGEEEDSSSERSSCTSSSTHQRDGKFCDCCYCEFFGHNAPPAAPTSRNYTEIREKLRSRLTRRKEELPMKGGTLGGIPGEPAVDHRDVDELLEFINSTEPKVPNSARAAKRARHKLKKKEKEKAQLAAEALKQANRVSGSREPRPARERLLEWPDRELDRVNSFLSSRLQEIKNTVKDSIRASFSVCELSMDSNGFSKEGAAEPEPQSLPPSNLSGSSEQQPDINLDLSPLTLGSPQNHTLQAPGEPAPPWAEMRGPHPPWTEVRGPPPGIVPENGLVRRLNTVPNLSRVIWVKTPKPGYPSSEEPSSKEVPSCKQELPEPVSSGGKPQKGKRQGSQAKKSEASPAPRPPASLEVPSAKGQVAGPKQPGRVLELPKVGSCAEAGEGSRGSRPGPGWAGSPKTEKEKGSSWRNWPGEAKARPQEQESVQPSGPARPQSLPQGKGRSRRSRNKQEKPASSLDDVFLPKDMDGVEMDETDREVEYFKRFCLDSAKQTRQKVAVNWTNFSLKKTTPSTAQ
inactive: [1] 0.126 | volasertib 0.092 | epoxomicin -0.033 | [4] -0.442 | rosiglitazone 0.027 | [6] 0.247

DNAH11 (UniProt Q96DT5)
inactive: [1] 0.234 | volasertib 0.426 | [7] -0.029 | epoxomicin -0.157 | [2] 0.063 | [3] 0.176 | [4] -0.111 | rosiglitazone -0.047 | [6] 0.298 | [5] -0.424

CYB561A3 isoform 2 (UniProt Q8NBI2)
Sequence of UniProt Q8NBI2 (Q8NBI2 whole entry, looked up): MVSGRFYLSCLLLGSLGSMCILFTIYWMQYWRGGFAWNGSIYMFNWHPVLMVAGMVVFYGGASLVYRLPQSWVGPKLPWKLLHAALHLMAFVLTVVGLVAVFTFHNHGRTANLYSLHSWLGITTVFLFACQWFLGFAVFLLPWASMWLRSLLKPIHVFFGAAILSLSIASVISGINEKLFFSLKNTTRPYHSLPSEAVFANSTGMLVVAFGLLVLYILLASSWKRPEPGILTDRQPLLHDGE
inactive: [1] -0.058 | volasertib 0.103 | [7] -0.089 | [2] -0.007 | [3] -0.241 | rosiglitazone 0.052 | [6] -0.021 | [5] 0.032

EIF2AK3 (UniProt Q9NZJ5)
Sequence of UniProt Q9NZJ5 (Q9NZJ5 whole entry, looked up): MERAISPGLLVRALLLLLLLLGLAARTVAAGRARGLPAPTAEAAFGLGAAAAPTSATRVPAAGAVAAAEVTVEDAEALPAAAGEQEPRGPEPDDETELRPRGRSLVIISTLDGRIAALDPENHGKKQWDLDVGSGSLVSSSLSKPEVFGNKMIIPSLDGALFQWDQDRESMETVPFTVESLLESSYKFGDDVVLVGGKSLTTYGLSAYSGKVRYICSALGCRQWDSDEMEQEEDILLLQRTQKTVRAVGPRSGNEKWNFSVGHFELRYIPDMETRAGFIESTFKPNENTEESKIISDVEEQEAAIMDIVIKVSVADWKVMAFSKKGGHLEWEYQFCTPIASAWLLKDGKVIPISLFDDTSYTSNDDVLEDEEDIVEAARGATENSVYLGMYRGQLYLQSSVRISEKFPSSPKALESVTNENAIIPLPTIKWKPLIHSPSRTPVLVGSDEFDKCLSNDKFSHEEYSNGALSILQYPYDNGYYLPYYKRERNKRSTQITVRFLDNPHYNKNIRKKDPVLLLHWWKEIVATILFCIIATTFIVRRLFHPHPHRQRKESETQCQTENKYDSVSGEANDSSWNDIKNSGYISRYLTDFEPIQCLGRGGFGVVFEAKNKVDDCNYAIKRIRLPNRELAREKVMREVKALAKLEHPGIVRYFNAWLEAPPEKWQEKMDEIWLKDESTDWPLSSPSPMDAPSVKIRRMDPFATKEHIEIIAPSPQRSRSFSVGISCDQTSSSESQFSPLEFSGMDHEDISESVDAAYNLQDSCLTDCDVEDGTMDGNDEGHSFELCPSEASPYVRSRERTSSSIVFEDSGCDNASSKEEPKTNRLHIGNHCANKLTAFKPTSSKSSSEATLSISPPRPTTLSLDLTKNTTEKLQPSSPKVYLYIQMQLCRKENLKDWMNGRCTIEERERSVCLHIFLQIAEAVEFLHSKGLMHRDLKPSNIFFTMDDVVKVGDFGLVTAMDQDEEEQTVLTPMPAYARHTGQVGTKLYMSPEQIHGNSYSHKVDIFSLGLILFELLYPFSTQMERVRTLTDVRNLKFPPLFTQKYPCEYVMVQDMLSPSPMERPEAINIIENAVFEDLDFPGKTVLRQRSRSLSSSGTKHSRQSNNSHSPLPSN
inactive: [1] 0.322 | volasertib -0.114 | [7] 0.357 | epoxomicin 0.033 | [2] -0.295 | [3] 0.106 | rosiglitazone -0.308 | [6] 0.14 | [5] -0.017

EEF1A1 (UniProt P68104)
Sequence of UniProt P68104 (P68104 whole entry, looked up): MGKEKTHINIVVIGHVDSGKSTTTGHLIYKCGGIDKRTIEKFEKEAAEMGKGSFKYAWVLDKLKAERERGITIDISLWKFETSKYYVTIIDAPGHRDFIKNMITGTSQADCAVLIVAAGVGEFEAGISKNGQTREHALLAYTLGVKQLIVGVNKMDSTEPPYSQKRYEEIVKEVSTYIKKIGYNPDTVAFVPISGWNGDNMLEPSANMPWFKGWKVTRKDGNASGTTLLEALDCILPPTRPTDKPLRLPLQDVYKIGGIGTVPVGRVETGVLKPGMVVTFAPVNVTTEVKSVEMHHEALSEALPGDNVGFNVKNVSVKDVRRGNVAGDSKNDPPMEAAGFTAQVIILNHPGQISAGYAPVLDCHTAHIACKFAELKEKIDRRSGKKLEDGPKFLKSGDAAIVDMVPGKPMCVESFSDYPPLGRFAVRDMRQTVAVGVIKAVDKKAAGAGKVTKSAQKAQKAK
inactive: [1] -0.19 | volasertib 0.098 | [7] 0.131 | epoxomicin 0.148 | [2] 0.021 | [4] 0.165 | rosiglitazone -0.326 | [6] -0.121

FAM241A (UniProt Q8N8J7)
Sequence of UniProt Q8N8J7 (Q8N8J7 whole entry, looked up): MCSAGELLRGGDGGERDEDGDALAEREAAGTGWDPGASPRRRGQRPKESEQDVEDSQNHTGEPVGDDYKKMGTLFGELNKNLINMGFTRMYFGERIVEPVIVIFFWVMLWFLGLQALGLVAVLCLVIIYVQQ
inactive: [1] -0.026 | volasertib 0.007 | [7] -0.002 | [2] 0.057 | [3] 0.037 | [4] -0.093 | rosiglitazone 0.011 | [6] 0.059 | [5] 0.08

F2RL3 (UniProt Q96RI0)
inactive: volasertib 0.076 | [2] 0.074 | [4] 0.012 | [6] -0.002

EIF4G1 (UniProt Q04637)
active: [5] -0.552
inactive: [3] 0.062 | [4] 0 | [6] 0.224

ERF (UniProt P50548)
Sequence of UniProt P50548 (P50548 whole entry, looked up): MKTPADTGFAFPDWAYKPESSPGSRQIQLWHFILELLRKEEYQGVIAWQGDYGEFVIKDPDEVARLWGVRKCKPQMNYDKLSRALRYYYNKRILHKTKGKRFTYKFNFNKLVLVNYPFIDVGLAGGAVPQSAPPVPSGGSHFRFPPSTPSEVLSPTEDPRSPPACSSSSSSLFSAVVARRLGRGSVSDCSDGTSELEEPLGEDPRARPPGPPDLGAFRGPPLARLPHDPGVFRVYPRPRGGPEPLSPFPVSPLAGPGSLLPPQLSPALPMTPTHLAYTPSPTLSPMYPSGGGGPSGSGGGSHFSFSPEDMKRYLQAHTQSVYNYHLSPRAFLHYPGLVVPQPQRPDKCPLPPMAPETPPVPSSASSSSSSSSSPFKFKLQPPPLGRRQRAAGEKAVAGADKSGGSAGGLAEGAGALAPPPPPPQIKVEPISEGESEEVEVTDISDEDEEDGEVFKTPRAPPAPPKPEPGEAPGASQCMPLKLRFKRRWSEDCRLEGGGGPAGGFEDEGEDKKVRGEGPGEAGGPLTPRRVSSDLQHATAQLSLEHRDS
inactive: epoxomicin 0.068 | [2] 0.033 | [3] -0.052 | [5] 0.319

EZH2 isoform 2 (UniProt Q15910)
inactive: volasertib -0.259 | epoxomicin 0.131 | [2] -0.173 | [4] 0.022 | rosiglitazone 0.243 | [6] 0.155

EPHX2 (UniProt E5RI53)
inactive: epoxomicin -0.199 | rosiglitazone -0.248

ENTR1 (UniProt Q96C92)
Sequence of UniProt Q96C92 (Q96C92 whole entry, looked up): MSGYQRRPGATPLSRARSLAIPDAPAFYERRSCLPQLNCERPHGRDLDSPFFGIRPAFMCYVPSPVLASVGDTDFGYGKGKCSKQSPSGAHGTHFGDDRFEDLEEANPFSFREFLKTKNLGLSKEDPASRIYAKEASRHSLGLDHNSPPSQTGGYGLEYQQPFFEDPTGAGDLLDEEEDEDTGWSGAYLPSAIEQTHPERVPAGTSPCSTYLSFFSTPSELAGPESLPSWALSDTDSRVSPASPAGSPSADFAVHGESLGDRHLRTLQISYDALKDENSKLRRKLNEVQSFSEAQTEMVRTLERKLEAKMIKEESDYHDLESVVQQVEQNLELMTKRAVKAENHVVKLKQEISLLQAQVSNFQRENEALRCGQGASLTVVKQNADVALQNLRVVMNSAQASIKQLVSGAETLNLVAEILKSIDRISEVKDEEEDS
inactive: volasertib 0.167 | [2] -0.03 | [4] -0.107 | [6] 0.183

DCP2 (UniProt Q8IU60)
inactive: volasertib -0.153 | epoxomicin -0.04 | [4] -0.069 | [6] 0.319

EHBP1 (UniProt Q8NDI1)
inactive: [1] -0.155 | [3] 0.011 | [5] 0.015

DHRS13 (UniProt Q6UX07)
Sequence of UniProt Q6UX07 (Q6UX07 whole entry, looked up): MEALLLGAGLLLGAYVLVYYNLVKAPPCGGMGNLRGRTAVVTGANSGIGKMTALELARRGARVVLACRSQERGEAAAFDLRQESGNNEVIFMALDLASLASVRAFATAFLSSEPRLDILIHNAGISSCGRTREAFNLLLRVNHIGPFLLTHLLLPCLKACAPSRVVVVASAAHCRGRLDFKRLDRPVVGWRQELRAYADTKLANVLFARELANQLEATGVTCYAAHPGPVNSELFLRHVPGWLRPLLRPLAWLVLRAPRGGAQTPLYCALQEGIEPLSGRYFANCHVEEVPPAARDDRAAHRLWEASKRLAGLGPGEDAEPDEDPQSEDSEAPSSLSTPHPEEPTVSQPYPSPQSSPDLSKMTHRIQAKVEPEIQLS
inactive: [1] 0.157 | [7] 0.139 | [2] -0.135 | [3] -0.077 | [4] 0.225 | [6] 0.143 | [5] 0.098

FAM117B (UniProt Q6P1L5)
Sequence of UniProt Q6P1L5 (Q6P1L5 whole entry, looked up): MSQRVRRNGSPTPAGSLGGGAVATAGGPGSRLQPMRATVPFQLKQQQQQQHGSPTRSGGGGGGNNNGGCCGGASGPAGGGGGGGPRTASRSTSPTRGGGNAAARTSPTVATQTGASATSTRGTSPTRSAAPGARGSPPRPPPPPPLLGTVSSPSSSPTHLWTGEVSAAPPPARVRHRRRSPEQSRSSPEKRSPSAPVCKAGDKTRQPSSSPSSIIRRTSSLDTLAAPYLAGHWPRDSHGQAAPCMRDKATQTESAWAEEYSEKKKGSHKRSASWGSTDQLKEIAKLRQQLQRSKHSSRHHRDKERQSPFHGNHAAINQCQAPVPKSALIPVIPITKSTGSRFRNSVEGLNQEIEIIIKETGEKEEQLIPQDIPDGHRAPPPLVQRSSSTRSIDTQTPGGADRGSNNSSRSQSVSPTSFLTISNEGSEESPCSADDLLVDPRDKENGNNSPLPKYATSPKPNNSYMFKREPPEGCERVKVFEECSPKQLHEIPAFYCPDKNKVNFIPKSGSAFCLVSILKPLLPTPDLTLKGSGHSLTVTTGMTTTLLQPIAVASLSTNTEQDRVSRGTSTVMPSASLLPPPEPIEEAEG
inactive: [1] -0.054 | epoxomicin 0.021 | [2] -0.211 | [3] 0.012 | [4] 0.11 | [6] -0.072 | [5] 0.017

DNM2 isoform 4 (UniProt P50570)
inactive: [1] 0.026 | [7] -0.125 | epoxomicin 0.241 | [2] 0.017 | [3] -0.01 | rosiglitazone 0.038 | [6] 0.027 | [5] -0.252

DNAL1 (UniProt Q4LDG9)
Sequence of UniProt Q4LDG9 (Q4LDG9 whole entry, looked up): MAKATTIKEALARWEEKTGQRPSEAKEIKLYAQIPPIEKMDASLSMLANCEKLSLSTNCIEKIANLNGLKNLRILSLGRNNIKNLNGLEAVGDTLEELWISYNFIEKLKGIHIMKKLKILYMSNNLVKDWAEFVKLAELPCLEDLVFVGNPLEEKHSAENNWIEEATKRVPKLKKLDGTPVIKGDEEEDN
inactive: epoxomicin 0.082 | [4] 0.103 | rosiglitazone -0.683 | [6] -0.256

FAM160A2 isoform 2 (UniProt Q8N612)
inactive: [1] -0.074 | [7] -0.048 | epoxomicin -0.177 | [3] 0.06 | [4] 0.052 | rosiglitazone -0.046 | [6] 0.287 | [5] -0.258

DOP1A (UniProt Q5JWR5)
inactive: epoxomicin 0.069 | [2] -0.067 | [4] 0.121 | rosiglitazone -0.026
